Results as given in PubChem BioAssay (NCI).
Compounds without any hit were thinned out: in the full panel of roughly 83,000, 20% have a hit.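 Values shown are percent growth following 48 h exposure of cells in 96-well plates to a single concentration of compound; below 10 was considered active.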 A number with no mark means an inactive call. Active and inactive are the calls of the source.

How the values were obtained:
Assay in all cases: NCI-60 one-dose screen, 48 h (100 = growth as untreated, 0 = no growth, -100 = all killed)
Conditions in all cases: 10 µM unless noted
NCI-H23 lung = tested on: NCI-H23 lung
NCI-H226 lung = tested on: NCI-H226 lung
NCI-H322M lung = tested on: NCI-H322M lung
HOP-62 NSCLC = tested on: HOP-62 NSCLC
NCI-H460 lung = tested on: NCI-H460 lung
HOP-92 NSCLC = tested on: HOP-92 NSCLC
NCI-H522 lung = tested on: NCI-H522 lung
A549/ATCC NSCLC = tested on: A549/ATCC NSCLC
786-0 renal = tested on: 786-0 renal
COLO 205 colon = tested on: COLO 205 colon
DU-145 prostate = tested on: DU-145 prostate
K-562 leukemia = tested on: K-562 leukemia
MALME-3M melanoma = tested on: MALME-3M melanoma
MDA-MB-231 breast = tested on: MDA-MB-231 breast
RXF 393 renal = tested on: RXF 393 renal
SF-268 CNS = tested on: SF-268 CNS
SF-295 CNS = tested on: SF-295 CNS
SF-539 CNS = tested on: SF-539 CNS
UACC-257 melanoma = tested on: UACC-257 melanoma
M14 melanoma = tested on: M14 melanoma

SMILES | growth (NCI-H23 lung) | growth (NCI-H226 lung) | growth (NCI-H322M lung) | growth (HOP-62 NSCLC) | growth (NCI-H460 lung) | growth (HOP-92 NSCLC) | growth (NCI-H522 lung) | growth (A549/ATCC NSCLC) | growth (786-0 renal) | growth (COLO 205 colon) | growth (DU-145 prostate) | growth (K-562 leukemia) | growth (MALME-3M melanoma) | growth (MDA-MB-231 breast) | growth (RXF 393 renal) | growth (SF-268 CNS) | growth (SF-295 CNS) | growth (SF-539 CNS) | growth (UACC-257 melanoma) | growth (M14 melanoma)
O=[N+]([O-])c1ccccc1NCSc1ccc(Cl)cc1 | 91.2% | 91% | 98.1% | 124% | 95.8% | 78.3% | 90.7% | 91.3% | 87.6% | 116% | 102% | 93.1% | 87.5% | 90% | 88.9% | 84.2% | 77.4% | 107% | 95.8% | 102%
Cc1ccc2nc(NC(=O)CSc3nc(Cl)c(C#N)c(-c4ccccc4)n3)sc2c1 | 97.9% | 107% | 101% | 102% | 106% | 95% | 86.9% | 98.6% | 103% | 110% | 113% | 99.7% | 104% | 111% | 114% | 111% | 101% | 102% | 101% | 97.9%
CCCCCCN(CCCCCC)c1ccc(/C=C2/SC(=O)NC2=O)c(C)c1 | 76.5% | 104% | 87% | 110% | 81.3% | 13.9% | 77.4% | 73.2% | 77.6% | 109% | 102% | 65.2% | 72.9% | 111% | 101% | 89.5% | 65.6% | 117% | 103% | 90.1%
CCN(CC)CCCNc1nc2ccccc2c2c(=O)c3cc(Cl)ccc3sc12 | 86.5% | 82.1% | 84.5% | 74.4% | 8.8% (active) | 36.9% | 73.8% | 64.7% | 75.7% | 56.3% | 54.4% | -44.2% (active) | 84.6% | -9.32% (active) | 76% | 55.6% | 104% | 58.3% | 102% | 1.36% (active)
COc1ccc(C(=O)C(C)C)c2ccccc12 | 101% | 105% | 117% | 99.8% | 101% | 83.6% | 102% | 129% | 100% | 113% | 104% | 92.7% | 115% | 104% | 109% | 102% | 103% | 103% | 128% | 104%
Cn1cc(C(=O)c2nc(-c3cn(C)c4ccc(F)cc34)no2)c2cc(F)ccc21 | 92.5% | 89.1% | 84% | 92.2% | 90.7% | 83.6% | 79.3% | 87.5% | 107% | 103% | 110% | 96.2% | 96.4% | 96.7% | 116% | 99.6% | 100% | 107% | 94.9% | 100%
Cn1cc(-c2cc3ncnc(Nc4ccc(CC(=O)Nc5cc(C(C)(C)C)nn5C)cc4)c3s2)cn1 | 60% | 38% | 46.4% | 71% | 43.5% | 70% | 41.5% | 42.1% | 43.7% | 52.9% | 40.3% | 17% | 56.7% | 47.7% | 9.8% (active) | 51.8% | 58.1% | 47.4% | 83.9% | 39.2%
N#C/C(=C\c1cccc2cnccc12)n1nnc2cccc(F)c21 | 27.7% | 62.6% | 89.9% | 53.2% | 35.5% | -25% (active) | 18.3% | 86.6% | 56.4% | 34.3% | 2.26% (active) | 11.9% | 22.6% | 31.7% | -2.13% (active) | 67.4% | 93.4% | 36.6% | 52.1% | 35.1%
CCOC(=O)c1cn2ncnc(Oc3ccc(NC(=O)NCCN(CC)CC)c(Cl)c3)c2c1C | 76.6% | 91.5% | 98.7% | 84.2% | 104% | 41.5% | 72.9% | 91.5% | 72% | 57.2% | 90.5% | -9.77% (active) | 22.3% | 59.8% | 41% | 65% | 92% | 50.7% | -41.7% (active) | -64.4% (active)
CCN1C(=O)N(CC)C2Nn3c(s/c(=C4\C(=O)N(CCC(C)C)c5ccccc54)c3=O)=NC21 (stereo not given) | 87.8% | 83.9% | 92.4% | 89.2% | 106% | 73.2% | 50.4% | 90% | 57.1% | 73.2% | 96.3% | 26.1% | 79.8% | 78.3% | 84.5% | 82.5% | 98.5% | 86.8% | 66.3% | 56.6%
COc1ccc(/C=C/c2c(C(=O)/C=C/c3ccc(Cl)cc3)c(C)nc3ccccc23)cc1 | 35.8% | 12.4% | 68.6% | 22.7% | 0.257% (active) | 70.2% | 23.6% | 84.1% | 14.3% | 58.4% | 13.8% | 9.27% (active) | 28% | 34.1% | -18.6% (active) | 58.7% | 42.2% | 14.4% | 38.8% | 14.7%
O=C1COCCN1c1ccc(NCc2cn(C(=O)c3ccc(Cl)cc3)c3ccccc23)cc1 | 54.5% | -61.1% (active) | 95.1% | 60.2% | 14.9% | 58.2% | 65.6% | 46.9% | 65.8% | 29.3% | 84.2% | 28.3% | 78.1% | 118% | 8.91% (active) | 98% | 47.2% | 93.4% | 33.6% | 74.1%
[O-][n+]1c2ccccc2[n+]([O-])c2c3ccccc3[nH]c21 | 71.5% | -0.987% (active) | 66.9% | 26.2% | 5.29% (active) | 66.5% | 57.5% | 30.6% | 71% | 69.8% | 72.6% | 87.7% | 110% | 75.9% | 99.6% | 109% | 69.7% | 91.4% | -31.3% (active) | 98.5%
C[C@H]1[C@H]2[C@H]3CC[C@@H]4[C@@]5(C)CC[C@H](O)C(C)(C)[C@@H]5CC[C@@]4(C)[C@]3(C)CC[C@]23CO[C@]1(C)[C@@H](C(=O)/C=C\c1cccnc1)C3 | 59.5% | 76.6% | 88.4% | 81.7% | 40.7% | 79.1% | 38% | 57.8% | 63.6% | 56.3% | 73.9% | 18% | 54.4% | 82.1% | 75.2% | 81.9% | 79.9% | 77.8% | 49.3% | 60.8%
COc1ccc(OC)c(/C=C/C(=O)N/N=C/c2ccc(Cl)cc2)c1 | 34.8% | 73.1% | 41.3% | 37.9% | 5.19% (active) | 77.7% | -36.2% (active) | 27.8% | 16.7% | -48.9% (active) | 14.8% | 14% | 54.1% | 28.1% | -19.8% (active) | 33.2% | 31.8% | -43.2% (active) | 53% | -34.4% (active)
